Most compounds without a hit are left out; they make up all but 3.7% or so of the library.
tim10-1 inh = inhibits growth of tim10-1 mutant yeast; S. cerevisiae tim10-1 ts strain growth, BacTiter-Glo, 24 h; inhibition, % at 20 µM; 330,000 tested, 2.2% active; AID 463190;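 active = inhibition of at least 40%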;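 note: mutant grown at 25 °C; 0% = DMSO wells with yeast and 100% = wells holding no yeast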
tim23-1 inh = tim23-1 yeast growth inhibition; inhibition, % at 20 µM; S. cerevisiae tim23-1 growth, BacTiter-Glo luminescence, 24 h; 330,000 tested, 1.3% active;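 active = growth inhibition of the mutant yeast at or above 50%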;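 note: temperature-sensitive mutant grown at 25 °C; plate controls were DMSO-treated mutant yeast for no effect and medium wells lacking yeast for full effect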
Rce1 inh = yeast Ras-converting enzyme inhibition. yeast membranes, quenched prenylated peptide cleavage fluorescence. 290,000 tested, 0.27% active. Q03530. calls only;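 active = fall in fluorescence gain of 50% or more versus controls, with final raw signal at or below 3038400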;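 note: plate controls were neutral control wells for no effect and wells lacking membranes for full effect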
Target sequence (Q03530 whole entry, looked up): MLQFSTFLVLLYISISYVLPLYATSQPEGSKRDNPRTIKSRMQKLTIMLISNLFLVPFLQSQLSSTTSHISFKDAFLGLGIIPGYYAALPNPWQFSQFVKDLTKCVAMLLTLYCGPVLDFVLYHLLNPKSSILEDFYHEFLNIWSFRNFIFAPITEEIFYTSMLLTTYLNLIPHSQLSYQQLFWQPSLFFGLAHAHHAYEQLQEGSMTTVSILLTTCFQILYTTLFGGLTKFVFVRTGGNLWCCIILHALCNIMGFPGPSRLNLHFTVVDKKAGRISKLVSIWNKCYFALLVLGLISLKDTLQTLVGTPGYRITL
TIM10 inh = growth inhibitors of TIM10 yeast strain; S. cerevisiae TIM10 strain growth, BacTiter-Glo luminescence, 24 h; 330,000 tested, 1.4% active; inhibition, % at 10 µM;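 active = inhibition of 40% or more at the single tested concentration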;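 note: wild-type TIM10 isogenic control strain grown at permissive 25 °C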
PfHsp90 yeast 2 = inhibits growth of yeast expressing Plasmodium falciparum Hsp90; S. cerevisiae expressing PfHsp90, BacTiter-Glo ATP, 48 h; yeast lacking PDR1 and PDR3 efflux regulators; inhibition, % at 9.4 µM; 310,000 tested, 0.32% active; AID 504621;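 active = every replicate shows inhibition above about 80%, whatever the replicate mean, limit read from the data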;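 note: 0% = DMSO neutral controls and 100% = 20 µM radicicol positive controls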
tim23-1 confirm = tim23-1 yeast growth inhibition, confirmed; 4,400 tested, 83% active; shares compounds with tim23-1 inh; inhibition, % at 20 µM; S. cerevisiae tim23-1 growth, BacTiter-Glo luminescence, 24 h;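 active = inhibition above about 39% in either of two replicate wells at 20 µM, limit read from the data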;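 note: temperature-sensitive tim23-1 mutant grown at 25 °C; 0% = DMSO wells with yeast and 100% = medium wells without yeast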
An asterisk follows results filed as active; i = inactive; ? = inconclusive; / = no result given.

SMILES	tim10-1 inh	tim23-1 inh	Rce1 inh	TIM10 inh	PfHsp90 yeast 2	tim23-1 confirm
CCOc1ccc(N(CC(=O)NC2CCCC2)C(=O)c2ccc(C)s2)cc1	16	24	i	18	-36	/
COc1ccc(-n2cnnc2SCC(=O)Nc2ccccc2F)cc1	9	14	i	15	3	/
Clc1ccc(-c2cn3cccnc3n2)cc1Cl	19	54*	i	22	-7	33
N=c1c2c(-c3ccccc3)c(-c3ccccc3)n(Cc3ccco3)c2ncn1Cc1ccco1	32	66*	i	26	-5	44*
NC(=O)c1c(NC(=O)c2ccccc2F)sc2c1CCCC2	29	54*	i	22	-27	49*
Cn1c(-c2ccc(C(C)(C)C)cc2)n[nH]c1=S	23	16	i	9	1	/
COc1cc(C(C)=O)ccc1OCC(=O)N1CCc2ccccc2C1	-9	1	i	1	4	/
O=C(On1c(-c2ccccc2)nc2ccccc2c1=O)c1ccco1	15	75*	i	33	2	57*
COc1ccc(S(=O)(=O)NCc2ccc(C(=O)NCCCN3CCCC(C)C3)cc2)cc1 (stereo not given)	1	-2	i	-4	0	/
CN(C)S(=O)(=O)c1ccc(Cl)c(NC(=O)C2CCN(S(=O)(=O)c3cccs3)CC2)c1	0	2	/	-13	19	/
COc1ccc(C(=O)CCC(=O)N2CCN(c3ccc([N+](=O)[O-])cc3)CC2)cc1	14	-8	i	10	-24	/
CC(C)OC(=O)CSc1nnc(-c2ccccn2)n1-c1ccccc1	11	19	i	-6	4	/
COc1ccc(C(=O)C=Cc2cccs2)c(O)c1	/	/	/	/	-3	/
CC(=O)Nc1ccc(NC(=O)c2sc3nc4n(c(=O)c3c2C)CCCCC4)cc1	14	15	i	10	-9	/
COc1ccc(C2CC(O)(c3ccccc3)Oc3c(C)ccc(C)c32)cc1 (stereo not given)	22	53*	i	21	?	55*
O=C(Nc1ccc(S(=O)(=O)N2CCCC2)cc1)c1ccc([N+](=O)[O-])o1	19	52*	/	35	-9	34*
O=C(Nc1ccc(S(=O)(=O)N2CCOCC2)cc1)c1ccc([N+](=O)[O-])o1	28	26	i	18	14	/
CSc1nc2ccc(NS(=O)(=O)c3ccc(Br)s3)cc2s1	29	61*	i	28	-9	62*
CC(C)Nc1nc(N)c(C(=O)C23CC4CC(CC(C4)C2)C3)s1	24	53*	i	16	4	56*
FC(F)(F)c1cccc(Sc2cc(C(F)(F)F)nc(-c3ccccn3)n2)c1	28	51*	i	25	37	43*
C/C(=N\Nc1cc(N2CCCCC2)nc(C)n1)c1ccc(Br)cc1	20	57*	i	8	-2	49*
O=C(CCCn1cncn1)N1CCCC(N2CCN(c3ccccc3F)CC2)C1 (stereo not given)	-4	-3	i	2	-8	/
O=C(Nc1ccc2oc(-c3cccnc3)nc2c1)c1cccnc1	-16	4	/	-2	/	/
CC(CC(=O)Nc1cc(S(=O)(=O)N2CCOCC2)ccc1OCC(F)(F)F)c1ccccc1 (stereo not given)	16	9	/	-5	-22	/
COc1cc(/C=N/NC(=O)c2ccc(F)cc2)ccc1OC(=O)c1ccco1	2	9	i	17	-10	/
SMILES	tim10-1 inh	tim23-1 inh	Rce1 inh	TIM10 inh	PfHsp90 yeast 2	tim23-1 confirm
COc1ccc(Cn2c(C(C)C)nc3sc4ccccc4c(=O)c3c2=O)cc1	23	62*	i	30	2	55*
CCc1ccc(C(=O)Cn2ccsc2=N)cc1	-12	22	i	-1	31	/
CC(=O)NNC(=S)NCCc1ccccc1	13	4	i	-22	5	/
O=C(NC(=S)Nc1cccc(O)c1)C1CCCCC1	27	51*	/	35	/	42*
Cc1ccc(S(=O)(=O)ON2C(=O)c3ccccc3C2=O)c(C)c1	/	/	/	/	11	/
O=C1/C(=C/c2cccc(Br)c2)SC(=S)N1/N=C/c1cc([N+](=O)[O-])ccc1O	13	82*	i	18	0	30
O=c1cc(-c2ccccc2)oc2ccccc12	-25	2	/	-11	12	/
CCOc1ccccc1NC(=O)c1c(NC(=O)CCC(=O)O)sc2c1CCCCC2	32	28	/	22	-6	/
O=C(CNC(=O)c1ccccc1)OCCCOC(=O)CNC(=O)c1ccccc1	0	7	i	-7	-1	/
O=C(/C=C/c1ccoc1)c1ccccc1O	15	6	i	11	23	/
O=C(Nc1ccc2c(c1)OCCO2)c1ccccc1F	36	66*	i	37	5	40*
CCC(=O)Nc1nc2c(c(=O)[nH]1)CCCC2	-1	10	i	-4	-4	/
O=C(NC(=S)Nc1ccccc1N1CCCC1)c1ccccc1[N+](=O)[O-]	/	/	i	/	-5	/
Cc1cccc(N=Nc2ccc(O)c3ncccc23)c1	18	60*	i	17	101*	56*
Nc1nc2c(s1)CCc1c-2cnn1-c1ccccc1	21	62*	i	30	-24	61*
Cc1c(C(=O)NCc2ccoc2)oc2ccc3c(c12)C(=O)CC(C)(C)O3	30	52*	i	38	-16	53*
Cc1cc(=O)oc2c1c(C(F)(F)F)nn2-c1ccccc1	26	50*	i	25	-48	55*
O=C(NN1C(=O)c2ccccc2NC1c1ccccn1)c1ccccc1 (stereo not given)	8	3	i	-6	19	/
O=C1[C@H](Cc2ccccc2)NCC=CC[C@H](c2ccco2)N1Cc1ccccc1	/	/	/	/	3	/
Cc1cc(C)n(C(=O)c2ccc(C)c(S(=O)(=O)N3CCCCC3)c2)n1	26	34	i	20	-8	/
CCN(CC)C(=O)/C=C/c1ccc(OC)c(S(=O)(=O)N2CCCCC2)c1	16	6	i	12	5	/
O=C(NC(=S)NCc1ccccc1)c1ccccc1Br	-3	43	i	12	-23	/
CCOc1ccccc1N1CCN(C(=S)NCc2ccc(Cl)cc2)CC1	39	55*	i	35	-24	46*
CCCC(CCC)c1nnc(NC(=O)c2ccco2)s1	39	62*	i	32	-12	64*
Cc1ccc(C(=O)Nc2nc(-c3cccnc3)cs2)o1	-11	-4	i	4	-10	/
COc1ccc(Cl)cc1NC(=O)C(OC)c1ccccc1 (stereo not given)	-10	15	i	8	-21	/

Source: PubChem (several laboratories)
